Composite z-score and z-score data for 5 molecules are collected here from PubChem BioAssay.

The source made the active and inactive calls. Unless noted, how the calls were made is not given here.

The nature of assay [1]: anti-His antibody binders, primary screen, artefact control for SMM control protein annotation, biochemical, small-molecule microarray, 635 nm fluorescence (AID 1128).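 Further: score merges feature fluorescence with signal-to-noise for each printed compound spot.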 To be noted: anti-His Alexa647 antibody binding, higher = more signal.
Assay [2] relates to Human papillomavirus type 1a E7 protein (residues 1-88). Nature of the assay: HPV1a E7 small-molecule binders, primary screen, biochemical, small-molecule microarray, residues 1-88, 635 nm (AID 1129). To be noted: small-molecule microarray binding, fluorescence 635 nm; higher = more signal.
Assay [3] has as its target Focal adhesion kinase 1 (Homo sapiens) (UniProt Q05397). Nature of the assay: small-molecule microarray binders of FAK, primary screen, biochemical, 635/667 nm fluorescence, BSA, DTT (AID 1130).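 Further: composite of spot emission at 667 nm and signal to noise over triplicate slides.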 The settings on record: PTK2 binding, 635 nm fluorescence, higher = more signal.
Assay [4] has as its system Fibrinogen (Alexa647-labelled). Nature of the assay: fibrinogen binders on compound microarrays, profiling panel, artefact control for SMM control-protein annotation, biochemical, small-molecule microarray, 635/667 nm fluorescence (AID 1131).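 Further: z-score merges 667 nm fluorescence with per-spot signal-to-noise over triplicate slides.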 To be noted: fibrinogen-A647 binding fluorescence, higher = more signal.
Assay [5] deals with Follistatin (Homo sapiens) (UniProt P19883). Nature of the assay: follistatin binders on small-molecule microarrays, primary screen, biochemical, small-molecule microarray, 635/667 nm fluorescence (AID 1132). To be noted: FST binding, 635 nm fluorescence, higher = more signal.
Sequence of Follistatin (Homo sapiens) (P19883 whole entry, looked up): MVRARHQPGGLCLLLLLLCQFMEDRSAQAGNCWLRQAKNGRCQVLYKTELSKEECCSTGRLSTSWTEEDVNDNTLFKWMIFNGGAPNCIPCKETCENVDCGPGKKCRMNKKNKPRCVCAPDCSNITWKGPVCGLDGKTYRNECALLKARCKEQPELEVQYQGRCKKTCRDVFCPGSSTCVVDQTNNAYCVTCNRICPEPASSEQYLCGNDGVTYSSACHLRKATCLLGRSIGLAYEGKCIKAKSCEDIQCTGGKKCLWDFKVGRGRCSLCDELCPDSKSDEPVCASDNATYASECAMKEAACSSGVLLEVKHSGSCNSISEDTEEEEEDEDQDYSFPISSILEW
Assay [6] has as its target Fibroblast growth factor 2 (Homo sapiens) (UniProt P09038). Nature of the assay: FGF2 binders on small-molecule microarrays, primary screen, biochemical, small-molecule microarray, 635/667 nm fluorescence (AID 1133). The settings on record: small-molecule microarray binding, FGF2, fluorescence 635/667; higher = more signal.
The nature of assay [7]: mitochondrial membrane potential change in A549 cells, profiling panel, cell-based, JC-1 fluorescence, basal, 24 h, 100 nL (AID 1138).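 Further: A549 lung adenocarcinoma cells under basal conditions with no added stimulus; test concentration not given here.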 To be noted: higher = more signal.
Another assay concerns Lefty1. Nature of the assay: Lefty1 binders on small-molecule microarrays, primary screen, biochemical, small-molecule microarray, 635/667 nm fluorescence (AID 1139). The settings on record: small-molecule microarray binding, fluorescence 635/667; higher = more signal.
Assay [8] deals with wheat germ agglutinin (Triticum aestivum), Alexa647-labelled. Nature of the assay: wheat germ agglutinin binders on compound microarrays, profiling panel, artefact control for SMM control-protein annotation, biochemical, small-molecule microarray, 635/667 nm fluorescence (AID 1140).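 Further: score merges 667 nm feature emission with signal to noise over triplicate slides.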 The settings on record: WGA-A647 binding, 635 nm fluorescence, higher = more signal.
Assay [9] concerns the target Luciferin 4-monooxygenase (Photinus pyralis) (UniProt P08659). Nature of the assay: firefly luciferase enzyme inhibitors, primary screen, biochemical, luminescence, purified enzyme, 2006 set (AID 1141).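 Further: cell-free assay with purified firefly luciferase at 100 ng per well in PBS; test concentration not given here.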 The settings on record: SteadyGlo luminescence, 30 min, higher = more signal, called active from +8 up or from −8 down.
In assay [10] the test system is Wnt5a (protein binding on small-molecule microarray). Nature of the assay: Wnt5a binders on small-molecule microarray, primary screen, biophysical, 635/667 nm fluorescence (AID 1142).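 Further: fluorescence read at 667 nm with signal to noise per printed feature.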 To be noted: 635 nm fluorescence, higher = more signal.
Assay [11] is described as follows: cell viability in Huh7 cells, primary screen, cytotoxicity control for HCV replication inhibitor project, CellTiter-Glo luminescence, basal, 48 h (AID 1143).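 Further: Huh7 hepatoma cells carrying a hepatitis C replication reporter with no stimulus; test concentration not given here.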 To be noted: Huh7 HCV replicon, higher = more signal, called active from +8 up or from −8 down.
Assay [12] in a line: P. aeruginosa biofilm formation inhibitors, primary screen, PAO1 strain, BacTiter-Glo luminescence, LB-PBS (AID 1144). To be noted: 12 h, higher = more signal.
A short description of assay [13]: CREB reporter modulators without forskolin, primary screen, cell-based, PC12, CRE-LacZ reporter, unstimulated (AID 1145). The settings on record: no forskolin, luminescence, 4.5 h, higher = more signal, called active from +8 up or from −8 down.
The nature of assay [14]: CREB reporter modulators under forskolin, primary screen, cell-based, PC12, CRE-LacZ reporter, forskolin-stimulated (AID 1146).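 Further: PC12 cells with 6xCRE LacZ reporter stimulated by forskolin 10 µM; beta-galactosidase reporter signal reflecting CREB driven transcription.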 The settings on record: luminescence, 4.5 h, higher = more signal, called active from +8 up or from −8 down.
In assay [15] the target is Streptavidin (Streptomyces avidinii) (UniProt P22629). Nature of the assay: streptavidin binders on small-molecule microarray, primary screen, artefact control for SMM compound annotation, biophysical, 635/667 nm fluorescence (AID 1147).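 Further: signal reflects streptavidin binding to arrayed compounds as a control protein.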 To be noted: streptavidin binding, higher = more signal.
Sequence of Streptavidin (Streptomyces avidinii) (P22629 whole entry, looked up): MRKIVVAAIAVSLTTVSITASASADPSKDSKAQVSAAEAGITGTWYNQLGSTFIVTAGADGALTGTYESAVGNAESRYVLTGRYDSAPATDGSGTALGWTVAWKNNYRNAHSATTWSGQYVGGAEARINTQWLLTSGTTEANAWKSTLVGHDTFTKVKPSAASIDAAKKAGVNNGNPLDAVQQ
The nature of assay [16]: small-molecule binders of probe aInhba, primary screen, biochemical, small-molecule microarray, 635/667 nm fluorescence (AID 1148).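 Further: score merges 667nm spot fluorescence with signal-to-noise for antibody binding to printed compounds.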 The settings on record: higher = more signal.
For assay [17], the target named is Torsin-1A (Homo sapiens) (UniProt O14656). Nature of the assay: torsin A binders from cell lysate, primary screen, small-molecule microarray, wild-type, 635/667 nm (AID 1149). The settings on record: COS7 hTOR1A-WT lysate, 635 nm fluorescence, higher = more signal.
Sequence of Torsin-1A (Homo sapiens) (O14656 whole entry, looked up): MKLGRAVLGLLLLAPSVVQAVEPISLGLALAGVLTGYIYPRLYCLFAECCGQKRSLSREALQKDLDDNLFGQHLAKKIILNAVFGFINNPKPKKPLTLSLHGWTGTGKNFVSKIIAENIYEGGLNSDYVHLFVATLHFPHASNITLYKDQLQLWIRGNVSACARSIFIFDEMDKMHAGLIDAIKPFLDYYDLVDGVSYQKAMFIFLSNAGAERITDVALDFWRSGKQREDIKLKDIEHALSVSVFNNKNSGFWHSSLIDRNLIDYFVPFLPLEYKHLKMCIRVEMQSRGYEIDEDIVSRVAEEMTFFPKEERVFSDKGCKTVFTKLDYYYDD
Assay [18] shares this target. Nature of the assay: small-molecule binders of mutant TOR1A in lysate, primary screen, cell lysate, small-molecule microarray, COS7 lysate, 635/667 nm fluorescence (AID 1150).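 Further: score pools 667 nm emission and signal to noise measuring lysate protein binding.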 To be noted: COS7 hTOR1A mutant lysate, 635 nm fluorescence, higher = more signal.
For assay [19], the system named is Sonic hedgehog protein (Shh). Nature of the assay: small-molecule binders of Shh protein, primary screen, biochemical, small-molecule microarray, 635/667 nm fluorescence (AID 1151).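 Further: Shh protein binding to compounds spotted on small-molecule microarray slides; score combines spot fluorescence intensity with signal-to-noise across triplicate slides.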 The settings on record: small-molecule microarray binding, 635 nm fluorescence; higher = more signal.

Sequence of Fibroblast growth factor 2 (Homo sapiens) (P09038 whole entry, looked up): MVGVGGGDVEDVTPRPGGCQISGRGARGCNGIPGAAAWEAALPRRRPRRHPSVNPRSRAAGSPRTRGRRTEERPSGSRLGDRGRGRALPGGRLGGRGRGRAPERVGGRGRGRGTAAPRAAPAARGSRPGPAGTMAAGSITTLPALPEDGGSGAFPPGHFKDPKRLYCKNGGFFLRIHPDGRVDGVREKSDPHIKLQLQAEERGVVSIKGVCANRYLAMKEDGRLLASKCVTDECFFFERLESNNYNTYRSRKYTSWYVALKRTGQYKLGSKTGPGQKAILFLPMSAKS
Sequence of Focal adhesion kinase 1 (Homo sapiens) (Q05397 whole entry, looked up): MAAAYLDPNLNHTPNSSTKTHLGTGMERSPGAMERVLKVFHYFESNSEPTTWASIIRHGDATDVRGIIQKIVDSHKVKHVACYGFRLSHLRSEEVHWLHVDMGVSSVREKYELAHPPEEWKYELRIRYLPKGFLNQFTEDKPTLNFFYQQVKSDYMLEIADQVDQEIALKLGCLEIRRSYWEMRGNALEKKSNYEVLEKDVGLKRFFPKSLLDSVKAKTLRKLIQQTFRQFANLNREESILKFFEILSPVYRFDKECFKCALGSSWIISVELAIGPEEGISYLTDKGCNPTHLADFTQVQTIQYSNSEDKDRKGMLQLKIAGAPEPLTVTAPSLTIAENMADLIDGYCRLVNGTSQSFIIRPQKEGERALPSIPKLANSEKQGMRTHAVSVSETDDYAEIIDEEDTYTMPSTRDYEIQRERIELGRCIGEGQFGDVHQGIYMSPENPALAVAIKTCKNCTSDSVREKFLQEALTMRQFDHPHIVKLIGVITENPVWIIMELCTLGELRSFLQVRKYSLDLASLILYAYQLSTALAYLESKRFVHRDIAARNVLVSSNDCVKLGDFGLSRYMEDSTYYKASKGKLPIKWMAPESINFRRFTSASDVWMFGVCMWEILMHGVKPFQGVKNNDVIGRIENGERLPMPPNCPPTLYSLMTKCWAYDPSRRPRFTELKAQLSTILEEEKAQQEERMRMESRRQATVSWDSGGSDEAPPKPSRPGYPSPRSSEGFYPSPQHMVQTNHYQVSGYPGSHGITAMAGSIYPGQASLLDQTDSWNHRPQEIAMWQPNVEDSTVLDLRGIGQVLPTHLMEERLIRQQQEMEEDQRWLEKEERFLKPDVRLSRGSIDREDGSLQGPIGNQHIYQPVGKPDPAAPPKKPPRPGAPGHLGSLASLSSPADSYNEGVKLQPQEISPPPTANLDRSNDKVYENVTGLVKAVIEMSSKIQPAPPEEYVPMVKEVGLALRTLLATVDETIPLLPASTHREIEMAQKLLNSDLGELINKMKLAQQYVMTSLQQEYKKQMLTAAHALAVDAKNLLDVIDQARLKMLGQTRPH
Sequence of Luciferin 4-monooxygenase (Photinus pyralis) (P08659 whole entry, looked up): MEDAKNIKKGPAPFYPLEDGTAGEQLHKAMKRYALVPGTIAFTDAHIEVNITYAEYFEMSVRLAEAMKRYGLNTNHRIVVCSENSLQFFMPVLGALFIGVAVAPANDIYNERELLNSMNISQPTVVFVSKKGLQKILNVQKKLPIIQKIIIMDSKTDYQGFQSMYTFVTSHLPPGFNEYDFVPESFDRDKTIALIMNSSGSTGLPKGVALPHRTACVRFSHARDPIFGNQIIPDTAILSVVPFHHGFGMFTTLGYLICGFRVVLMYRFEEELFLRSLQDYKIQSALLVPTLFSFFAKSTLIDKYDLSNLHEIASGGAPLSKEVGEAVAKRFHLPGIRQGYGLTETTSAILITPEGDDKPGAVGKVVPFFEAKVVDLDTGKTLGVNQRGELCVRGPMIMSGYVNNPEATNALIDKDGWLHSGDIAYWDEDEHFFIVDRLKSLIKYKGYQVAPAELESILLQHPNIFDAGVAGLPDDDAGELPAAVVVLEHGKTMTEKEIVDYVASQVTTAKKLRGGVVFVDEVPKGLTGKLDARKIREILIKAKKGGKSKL

In the case of `O=C1O[C@H](c2ccccc2)[C@H](c2ccccc2)N2[C@H]1[C@@H](C(=O)NC[C@H](O)c1ccccc1)[C@]1(C(=O)Nc3ccc(C#CC4=CCCCC4)cc31)[C@H]2c1ccc(O)cc1`, the composite z-score in assay [1] stood at 1.86; in [2], 1.17; in assay [3], 0.191; in assay [4], 0.826; in assay [5] it was 1.35; in assay [6] it was 1.59. For the same molecule, the composite z-score in the assay on Lefty1 came to 0.82; in assay [8] it was 0.331; in assay [10], 0.688; in [15] it was 0.758; in assay [16], 0.121; in the assay with Torsin-1A (Homo sapiens) [17], 0.769. The composite z-score turned out to be 1.08 with Torsin-1A (Homo sapiens) [18] and 1.51 in assay [19]. Moreover, the z-score in [7] is -1.38; in [9], -1.5 (inactive); in assay [11] it was -5.36 (inactive); in assay [12], -0.354 (inactive); in assay [13], -0.602 (inactive); in assay [14], -0.912 (inactive).
As for `[N-]=[N+]=Nc1ccccc1C[C@]1(C(=O)N2CCCCC2)N=C(c2ccc(OCCCO)cc2)O[C@H]1c1ccccc1N=[N+]=[N-]`, the composite z-score in assay [1] was 1.6; in assay [2], 1.24; in assay [3], 0.544; in [4], 0.945; in assay [5], 1.18; in assay [6], 0.806. For the same molecule, the composite z-score was -0.105 with Lefty1; 0.811 in assay [8]; 0.316 in assay [10]; 1.04 in assay [15]; 0.622 in assay [16]; 0.656 with Torsin-1A (Homo sapiens) [17]. Besides, the composite z-score was found to be 0.951 with Torsin-1A (Homo sapiens) [18] and 0.364 in [19]. Also, the z-score in [7] was 0.591; in [9] it was -3.15 (inactive); in assay [11] it was -3.99 (inactive); in assay [12], -0.546 (inactive); in assay [13] it was 0.722 (inactive); in [14], -1.69 (inactive).
Regarding `COc1ccc(C#Cc2ccc3c(c2)[C@]2(C(=O)N3)[C@H](C(=O)N3CCN(c4ncccn4)CC3)[C@H]3C(=O)O[C@H](c4ccccc4)[C@H](c4ccccc4)N3[C@@H]2c2ccc(O)cc2)cc1`, the composite z-score in assay [1] turned out to be 0.658; in assay [2], 1.2; in [3], 0.392; in [4], 0.972; in assay [5] it was 1.2; in [6] it was 0.485. The composite z-score was 0.884 with Lefty1; 0.4 in [8]; 0.205 in assay [10]; 1.04 in assay [15]; 0.13 in assay [16]; -0.0852 in the assay with Torsin-1A (Homo sapiens) [17]. In addition, the composite z-score with Torsin-1A (Homo sapiens) [18] worked out at 0.231; in assay [19] it was 0.88. Also, the z-score in [7] was -0.799; in assay [9], -0.374 (inactive); in assay [11] it was -0.629 (inactive); in [12], -0.747 (inactive); in assay [13], 0.775 (inactive); in [14], -0.612 (inactive).
As for `COC(=O)C(CC#Cc1ccc2c(c1)[C@]1(C(=O)N2)[C@H](C(=O)N2CCCCCCC2)[C@H]2C(=O)O[C@H](c3ccccc3)[C@H](c3ccccc3)N2[C@@H]1c1ccccc1OCCO)C(=O)OC`, the composite z-score in [1] came out at 3; in assay [2], 1.35; in [3], 4.24; in [4], 0.654; in assay [5] it was 1.56; in assay [6] it was 0.197. Moreover, the composite z-score with Lefty1 came out at 1.89; in [8], 1.73; in [10] it was 2.44; in [15], 4.06; in assay [16], 2.24; with Torsin-1A (Homo sapiens) [17], 3.84. Also, the composite z-score was found to be 3.73 with Torsin-1A (Homo sapiens) [18] and 2.04 in assay [19]. Moreover, the z-score in assay [7] was -1.08; in assay [9], -0.525 (inactive); in assay [11] it was -3.54 (inactive); in assay [12], -0.429 (inactive); in assay [13] it was -0.141 (inactive); in assay [14] it was -0.81 (inactive).
Regarding `CCOC(=O)C=Cc1cccc(OC)c1O`, the composite z-score is 0.447 in assay [1]; -0.311 in assay [2]; -0.227 in [3]; 0.102 in [4]; -0.248 in [5]; -1.13 in assay [6]. Further, the composite z-score in the assay on Lefty1 is -0.679; in assay [8], 0.859; in [10], -0.811; in assay [15], -0.432; in assay [16], -0.13; in the assay with Torsin-1A (Homo sapiens) [17] it was -0.146. In addition, the composite z-score with Torsin-1A (Homo sapiens) [18] is 0.141; in assay [19] it was -0.8. Also, the z-score in [7] is -1.37; in [9] it was -17.6 (active); in assay [11] it was -4.11 (inactive); in assay [12] it was 1.91 (inactive); in assay [13] it was 0.182 (inactive); in assay [14], -0.791 (inactive).
